Vaccinia stage = blocks a specific stage of Vaccinia orthopoxvirus infection. activity change (mCherry), % (test concentration not listed). 0.01% of 89,000 active. Vaccinia-infected cells, mCherry/Venus stage reporter fluorescence; active compounds read low; in the data active means activity change below about -37%, passing the limit was not always enough; tested in A549 cells
Starred values were filed as active, the others as inactive. A selection follows.

SMILES	Vaccinia stage
C[C@H](CO)N1C[C@H](C)[C@@H](CN(C)CC2CC2)Oc2ccc(NS(C)(=O)=O)cc2CC1=O	10
CO[C@@H]1CN(C)C(=O)c2cc(NC(=O)Cc3ccccc3)ccc2OC[C@@H](C)N(CC2CC2)C[C@H]1C	-13
C[C@H](CO)N1C[C@H](C)[C@@H](CN(C)S(=O)(=O)c2ccc(F)cc2)Oc2ccc(NC(=O)CCN3CCOCC3)cc2CC1=O	-4
CC(C)NC(=O)Nc1ccc2c(c1)CC(=O)N([C@H](C)CO)C[C@H](C)[C@@H](CN(C)Cc1ccc3c(c1)OCO3)O2	4
C[C@H](CO)N1C[C@H](C)[C@H](CN(C)Cc2ccc(C(=O)Nc3ccccc3N)cc2)Oc2ccc(NC(=O)Cc3ccccc3)cc2CC1=O	-4
O=C(C[C@H]1C=C[C@@H](NC(=O)NC2CCCCC2)[C@@H](CO)O1)NCc1ccc(F)cc1	-11
Cc1ccccc1S(=O)(=O)N1CCCCN2[C@H](CO)[C@@H](c3ccc(-c4ccccc4)cc3)[C@H]2C1	-22
C[C@@H]1CN([C@@H](C)CO)C(=O)c2ccccc2-c2ccccc2CO[C@H]1CN(C)C(=O)C1CC1	15
COc1ccccc1-c1ccc2c(c1)[C@@H]1[C@@H](CCN1C(=O)C1CCOCC1)[C@H](CO)N2	-2
C[C@H]1CN([C@@H](C)CO)C(=O)c2cc(NC(=O)Nc3ccc(F)cc3)ccc2O[C@@H]1CN(C)Cc1ccc(Oc2ccccc2)cc1	4
O=C(C[C@H]1C[C@H]2c3cc(NC(=O)C4CCC4)ccc3O[C@H]2[C@H](CO)O1)NCCN1CCCCC1	3
CCCc1cn(CC[C@H]2CC[C@H](NC(=O)CCN3CCCCC3)[C@H](CO)O2)nn1	1
C[C@@H]1CN([C@@H](C)CO)C(=O)c2cccc(NC(=O)Nc3ccc4c(c3)OCO4)c2O[C@H]1CN(C)Cc1ccc(C(F)(F)F)cc1	-24
C[C@@H]1CN([C@H](C)CO)C(=O)c2cccc(NC(=O)Nc3ccccc3)c2O[C@H]1CN(C)C	16
C[C@@H]1CN([C@@H](C)CO)C(=O)c2cc(/C=C/c3ccccc3)cnc2O[C@H]1CN(C)C(=O)Nc1ccccc1F	-20
C[C@H](NC(=O)C[C@H]1C[C@H]2c3cc(NS(C)(=O)=O)ccc3O[C@H]2[C@H](CO)O1)c1ccccc1	-1
COc1ccc(C(=O)Nc2ccc3c(c2)OC[C@H](C)NC[C@H](C)[C@@H](OC)CN(C)C3=O)cc1	-1
CC(=O)N1CC2(C1)[C@H](c1ccc(-c3cccc(F)c3)cc1)[C@@H](CO)N2CC1CCOCC1	0
C[C@@H]1CN([C@H](C)CO)C(=O)c2cc(NS(=O)(=O)c3ccc(Cl)cc3)ccc2O[C@@H](C)CCCCO[C@@H]1CN(C)C(=O)CCC(F)(F)F	-13

Screening results: PubChem, Broad Institute
